Source: PubChem (several laboratories)
GIRK2 act = activators of NPY4-receptor-primed GIRK2 channels, summary, cell-based, HEK293, thallium flux | activation (% efficacy), % for hits at 37.5 µM | 34,000 tested, under 10 active | HEK293 GIRK2/NPY4 cells, thallium flux fluorescence;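 active = primary screen hit, no activity in plain HEK293 cells, and in GIRK2-only cells above 5% efficacy rising with concentration; inactive = the rest, including fluorescent compounds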;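 note: efficacy is normalized control-subtracted fluorescence 15 s after thallium addition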
AMPAR-TARP mod = modulators of GluA2-stargazin AMPA receptor complexes, primary screen, cell-based, membrane potential dye; HEK293 GluA2+stargazin, membrane potential dye (FDSS), glutamate EC50; hits were called plate by plate, in both directions; AID 1259245, 2017; 40,000 compounds, 3.5% hits; calls only at 30 µM;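 active = any of four per-well response measures lying three or more SD from its plate-wide compound average, in either direction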
Target sequence (O88602 whole entry, looked up): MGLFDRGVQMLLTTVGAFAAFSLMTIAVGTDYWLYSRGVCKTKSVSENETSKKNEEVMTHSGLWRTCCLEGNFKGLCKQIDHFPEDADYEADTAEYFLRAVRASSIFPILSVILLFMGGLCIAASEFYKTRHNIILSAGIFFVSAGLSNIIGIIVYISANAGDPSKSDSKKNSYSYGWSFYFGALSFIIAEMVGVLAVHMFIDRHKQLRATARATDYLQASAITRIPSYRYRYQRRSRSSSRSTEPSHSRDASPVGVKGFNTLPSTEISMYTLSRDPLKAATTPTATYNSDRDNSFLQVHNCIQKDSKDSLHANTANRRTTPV
Target sequence (P19491 whole entry, looked up): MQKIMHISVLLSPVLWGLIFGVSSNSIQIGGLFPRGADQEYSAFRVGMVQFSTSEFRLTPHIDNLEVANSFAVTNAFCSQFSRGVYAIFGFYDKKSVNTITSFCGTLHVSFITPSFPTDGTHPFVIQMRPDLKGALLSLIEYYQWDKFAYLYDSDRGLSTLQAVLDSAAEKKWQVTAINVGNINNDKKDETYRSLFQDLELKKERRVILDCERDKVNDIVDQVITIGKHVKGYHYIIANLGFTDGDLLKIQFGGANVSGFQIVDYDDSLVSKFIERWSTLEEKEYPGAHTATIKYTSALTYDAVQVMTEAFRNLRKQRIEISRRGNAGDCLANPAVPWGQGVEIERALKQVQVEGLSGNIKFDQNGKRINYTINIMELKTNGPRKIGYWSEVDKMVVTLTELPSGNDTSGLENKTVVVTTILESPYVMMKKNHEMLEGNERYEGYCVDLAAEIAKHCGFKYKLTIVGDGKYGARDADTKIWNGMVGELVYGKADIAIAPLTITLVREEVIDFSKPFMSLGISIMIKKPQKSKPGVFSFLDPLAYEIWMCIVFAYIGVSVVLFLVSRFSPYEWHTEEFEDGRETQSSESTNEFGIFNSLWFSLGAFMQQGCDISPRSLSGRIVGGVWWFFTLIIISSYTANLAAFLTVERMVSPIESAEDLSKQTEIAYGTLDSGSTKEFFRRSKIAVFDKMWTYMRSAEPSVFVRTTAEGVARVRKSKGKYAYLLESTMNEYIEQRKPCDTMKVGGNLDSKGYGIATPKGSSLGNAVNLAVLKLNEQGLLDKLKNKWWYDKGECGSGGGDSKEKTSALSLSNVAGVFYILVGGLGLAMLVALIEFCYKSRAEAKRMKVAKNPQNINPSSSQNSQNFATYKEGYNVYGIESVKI
Starred values were filed as active, the others as inactive; i = inactive; / = not tested or not shown; + = active, no number; ! = repeats disagree. Only a selection was taken, and hits are over-represented in it overall.

SMILES	GIRK2 act	AMPAR-TARP mod
COc1ccc(C(=O)N2CCN(c3ccc(Nc4ccccn4)nn3)CC2)cc1	i	i
COCc1cc(=O)[nH]c2cc(NC(=O)C(=O)c3c(C)[nH]c4ccccc34)ccc12	i	/
O=C(c1cccs1)N1CCN(c2cc(N3CCCC3)ncn2)CC1	i	+
CCN(C(=O)Cn1c(C2CC(=O)N(c3ccc(C)cc3)C2)nc2ccccc21)c1ccccc1 (stereo not given)	i	i
Cc1ccc(C(=O)Nc2nnc(-c3cccs3)o2)cc1	/	i
COc1cc(-c2nnc(NC(=O)c3ccc(OC(C)C)cc3)o2)cc(OC)c1OC	/	i
COc1ccc(OC)c(NC(=O)c2ccc(=O)n(Cc3cc(C)ccc3C)c2)c1	i	i
O=C(C1CC1)N1CCc2ccc(NS(=O)(=O)c3ccc4c(c3)CCCC4)cc21	i	+
COc1ccc(S(=O)(=O)CC(=O)Nc2nc3cc4c(cc3s2)OCO4)cc1	i	i
O=S(=O)(c1cccc(F)c1)N1CCC(Cc2ccccc2)CC1	/	i
NC(=O)CSc1nc(-c2ccccc2)c(NC(=O)c2ccccc2Cl)s1	i	i
O=C(Nc1ccc(Cl)cc1)c1ccc(=O)n(Cc2cccc(Cl)c2)c1	i	i
COc1ccc(-c2ccc(=O)n(CCCNS(=O)(=O)c3ccc(F)cc3)n2)cc1	i	i
CSc1ccccc1CN1CCC(CNC(=O)C23CC4CC(CC(C4)C2)C3)CC1	i	i
CCCCS(=O)(=O)N1CCN(c2ccc(Nc3cccc(C)n3)nn2)CC1	i	+
O=C(Nc1ccc(Cl)cc1)N(CCCO)CC(O)Cn1c2ccccc2c2ccccc21 (stereo not given)	i	+
C=CCn1c(SCC(=O)NCc2ccco2)nc2scc(-c3ccccc3Cl)c2c1=O	i	+
COc1nn(C)cc1-c1nnc(SCC(=O)N2CCCC2)n1C	i	i
O=C(Nc1ccccc1)c1cccc2nc3ccccc3nc12	/	+
Cc1ccc(OCC(=O)Nc2ccc3c(c2)N(CCC(C)C)C(=O)C(C)(C)CO3)cc1	/	+
Cc1ccc(S(=O)(=O)CCCC(=O)Nc2nc(-c3cc([N+](=O)[O-])cs3)cs2)cc1	i	+
COc1nn(C)cc1C(=O)NCC(=O)Nc1ccc(F)c(C(F)(F)F)c1	i	+
COc1cccc(-c2nnc(NC(=O)c3ccnn3C(C)C)o2)c1	i	/
Cc1cc(OCC(O)Cn2c(C3CC(=O)N(Cc4ccccc4)C3)nc3ccccc32)ccc1Cl (stereo not given)	i	i
O=S(=O)(c1ccc(Oc2ccccc2)cc1)N1CCN(c2ccc3nncn3n2)CC1	i	i
SMILES	GIRK2 act	AMPAR-TARP mod
COc1cc(/C=C2\SC(=S)N(c3ccc(O)c(C(=O)O)c3)C2=O)ccc1O	/	i
O=C(Nc1ccccc1Br)c1n[nH]nc1Nc1cccc(Cl)c1	i	i
COc1ccc(S(=O)(=O)N2CCC(C(=O)Nc3ccc4nc(C)sc4c3)CC2)cc1	i	i
O=C(Nc1ccc([N+](=O)[O-])cc1)c1ccno1	i	i
NC(=O)C1Cc2ccccc2N1C(=O)Cc1ccc([N+](=O)[O-])cc1 (stereo not given)	/	i
CCOC(=O)c1c(NC(=O)c2ccnn2C)sc2c1CCCC2	i	/
CCOC(=O)c1c(SC(CC)C(=O)OC)nc(=O)[nH]c1C (stereo not given)	i	i
Cc1cc(-c2nnc(NC(=O)c3nc4ccccc4s3)o2)nn1C	i	+
COc1ccc(-n2nnc3c(N4CCN(C(=O)c5ccccc5Cl)CC4)ncnc32)cc1	/	i
COc1ccc(N2C(=O)CC(Sc3ccccc3C(=O)O)C2=O)cc1Cl (stereo not given)	/	i
CS(=O)(=O)c1cccc(S(=O)(=O)Nc2ccc([N+](=O)[O-])cc2)c1	i	/
CC(=O)N1CCN(c2c(C)cnc3c2c(=O)n(CC(=O)N(C)c2ccccc2)c(=O)n3C)CC1	/	i
CCCCc1ccc(NC(=O)C2COCC(=O)N2Cc2ccccc2)cc1 (stereo not given)	i	i
Cc1nc(NCC2CCCO2)nc(NC2CCCCC2)c1[N+](=O)[O-] (stereo not given)	i	+
COc1ccc(N(Cc2ccccc2)S(=O)(=O)c2ccc3nncn3c2)cc1	i	i
CC(=O)N1CCN(CC(=O)Nc2ccc(Br)cc2)CC1	i	i
Cn1nnc2c(N3CCN(C(=O)C(C)(C)Oc4ccc(Cl)cc4)CC3)ncnc21	i	/
O=C(NC1(c2nc(-c3ccsc3)no2)CCCCC1)C1COc2ccccc2O1 (stereo not given)	i	i
O=S(=O)(NCC(O)c1ccc(C(F)(F)F)cc1)c1ccc2c(c1)CCCC2 (stereo not given)	i	i
COc1ccc(-c2ccc(C)c(NC(=O)Cc3ccc(OC)c(OC)c3)c2)nn1	i	i
COc1ccc(S(=O)(=O)Nc2ccc3c(c2)N(C(=O)C(C)(C)C)CC3)cc1	i	+
COc1ccc(C(=O)NCCC2=CCCCC2)cc1	i	i
Cn1ccc(C(=O)N(CCN2CCOCC2)c2nc3ccccc3s2)n1	i	+
CSc1ccccc1CN1CCC(CNC(=O)c2ccccn2)CC1	i	+
COc1cc(C(=O)NCCCN2CCOC(c3ccccc3)C2)cc(OC)c1OC (stereo not given)	i	i
SMILES	GIRK2 act	AMPAR-TARP mod
CC1CN(C)CCN1CC1CCN(C(=O)NCc2ccccc2)CC1 (stereo not given)	i	i
Cc1cc(C)c2c(n1)nn1c(NCCN3CCOCC3)cc(C)nc21	i	+
COc1cc(/C=C/C(=O)c2ccc(O)cc2)cc(OC)c1OC	/	i
COc1ccc(OC)c(S(=O)(=O)Nc2ccc3c(c2)N(S(=O)(=O)c2cccs2)CCC3)c1	i	+
O=S(=O)(c1cccs1)N1CCN(c2ccc(N3CCCC3)nn2)CC1	i	+
CC(C)(C)n1ncc2c(=O)n(NC(=O)c3cc(Br)ccc3Cl)cnc21	i	+
CSc1ccccc1C(=O)N(CCc1ccccc1)Cc1ccccn1	i	i
CCn1nc(C)cc1C(=O)Nc1nc(-c2ccccc2)c(C(C)=O)s1	i	i
CN(C)c1ccc(-c2noc(-c3cc4ccc(O)cc4oc3=O)n2)cc1	i	+
COc1ccc(S(=O)(=O)N2CCN(c3ccc(Nc4ccncc4)nn3)CC2)cc1	i	+
O=C(Nc1nnc(Cc2cccs2)o1)c1ccco1	i	i
CSc1ccccc1C(=O)Nc1ccc2c(c1)CN(C(=O)c1ccco1)CC2	i	i
O=C(NCc1cccs1)C1COCC(=O)N1Cc1ccccc1 (stereo not given)	i	i
COc1ccc(S(=O)(=O)CC(=O)Nc2ccccc2Oc2ccccc2)cc1	i	+
Cn1nc(CNS(=O)(=O)CCN2C(=O)CCCC2=O)c2ccccc2c1=O	i	i
Cc1cc(C)c(N2CCN(C(=O)c3cc4cc(Br)ccc4oc3=O)CC2)c(C)c1	i	+
COc1ccccc1CNC(=O)Cc1csc(Nc2ccc(Cl)cn2)n1	i	i
Cc1nnc2ccc(N3CCN(C(=O)NCc4ccccc4)CC3)nn12	i	i
O=C(CN1C(=O)c2ccccc2S1(=O)=O)NC1CCCCCC1	i	i
